Reference: PubChem BioAssay AID652189 (Johns Hopkins Ion Channel Center, 2013)
Screen size: about 2,300 compounds; about 900 (39%) were called active.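 The calls were made as follows: active = mean duplicate percent inhibition, scaled so buffer wells are 0 and the reference blocker 100, over three buffer SD above buffer mean; inactive = the rest.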 Only a sample is shown.

What follows are compounds tested against Anoctamin-1 (Mus musculus) (UniProt Q8BHY3) (assay: TMEM16A chloride channel inhibitors, confirmation, cell-based, re-confirmation (AID 652189)). Conditions: HEK293 TMEM16A/YFP-H148Q, iodide quench fluorescence, at 10 µM, ionomycin added to raise cell calcium; active compounds read high.
Anoctamin-1 (Mus musculus), sequence (Q8BHY3 whole entry, looked up): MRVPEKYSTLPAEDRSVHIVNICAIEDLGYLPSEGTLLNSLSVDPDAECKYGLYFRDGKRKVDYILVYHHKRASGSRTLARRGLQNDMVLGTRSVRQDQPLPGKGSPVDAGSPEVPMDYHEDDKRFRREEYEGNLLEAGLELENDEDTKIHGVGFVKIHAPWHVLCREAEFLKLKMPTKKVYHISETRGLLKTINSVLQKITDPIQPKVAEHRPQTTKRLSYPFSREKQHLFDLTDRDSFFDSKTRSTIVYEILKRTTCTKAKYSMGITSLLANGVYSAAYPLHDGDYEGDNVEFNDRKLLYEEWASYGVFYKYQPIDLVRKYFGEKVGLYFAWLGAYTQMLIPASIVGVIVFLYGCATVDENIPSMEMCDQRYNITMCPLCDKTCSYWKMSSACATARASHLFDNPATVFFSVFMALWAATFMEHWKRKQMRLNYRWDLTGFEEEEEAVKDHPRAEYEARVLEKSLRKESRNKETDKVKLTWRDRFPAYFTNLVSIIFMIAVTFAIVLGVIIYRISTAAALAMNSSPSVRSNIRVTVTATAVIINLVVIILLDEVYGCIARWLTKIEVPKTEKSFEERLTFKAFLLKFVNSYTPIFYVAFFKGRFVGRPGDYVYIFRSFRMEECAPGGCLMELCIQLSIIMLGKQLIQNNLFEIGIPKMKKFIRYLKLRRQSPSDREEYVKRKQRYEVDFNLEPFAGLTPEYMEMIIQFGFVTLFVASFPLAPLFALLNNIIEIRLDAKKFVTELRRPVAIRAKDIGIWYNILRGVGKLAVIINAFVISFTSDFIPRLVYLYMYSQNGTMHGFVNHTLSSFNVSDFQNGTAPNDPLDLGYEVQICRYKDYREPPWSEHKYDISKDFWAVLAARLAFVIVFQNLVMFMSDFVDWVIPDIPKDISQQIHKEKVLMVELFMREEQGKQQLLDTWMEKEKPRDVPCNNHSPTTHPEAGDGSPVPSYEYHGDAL

inhibition, active:
COc1cc(CC(=O)Nc2nc(-c3ccc(F)c(F)c3)cs2)cc(OC)c1OC 25.5%
COC(=O)c1ccc(NC(=O)c2ccccc2NS(=O)(=O)c2ccccc2)cc1 29.5%
Cc1nc2c(C(=O)NCc3ccc4c(c3)OCO4)c[nH]n2c(=O)c1Cc1ccccc1F 18%
CC1CCN(C(=O)c2ccc(CSc3ccc(Cl)cc3)cc2)CC1 50.5%
COc1ccc2[nH]cc(/C=C(/C#N)S(=O)(=O)c3ccccc3)c2c1 28%
CCOC(=O)C1CCN(c2ncnc3c2oc2ccc(Br)cc23)CC1 28%
COc1cccc(CNS(=O)(=O)c2ccc3c(c2)CC(C)N3C(=O)C2CCC2)c1 (stereo not given) 19.5%
CC(=O)c1c(C)[nH]c(C(=O)COC(=O)c2cccc(S(=O)(=O)N(C)c3ccccc3)c2)c1C 33.5%
O=C(Nc1cccc(S(=O)(=O)Nc2ccc(Cl)cc2)c1)c1ccc2c(c1)OCCO2 19%
Cc1ccc(NC(=O)C(C)c2cccc(C(=O)c3ccccc3)c2)cc1 (stereo not given) 30.5%
CN(c1cccc(NC(=O)c2ccc(CN3CCc4ccccc4C3)cc2)c1)S(C)(=O)=O 20.5%

inhibition, inactive:
COc1ccc(-n2c(C)cc(C(=O)CSc3nnc(-c4cccs4)o3)c2C)cc1
CN(Cc1cccnc1)C(=O)c1cc(COc2ccc3ncccc3c2)on1
CCCCn1ccnc1C(=O)c1cccc(S(=O)(=O)N2c3ccccc3CC2C)c1 (stereo not given)
CCCCNC(=O)CSc1nc2n[nH]c(C)c2c(=N)n1-c1cccc(Cl)c1C
COc1ccc(Cl)cc1NC(=O)CCS(=O)(=O)c1cc2c(cc1C)NC(=O)CO2
O=C(COc1ccccc1)NCc1ccc2c(c1)OCO2
O=C(O)c1ccc(NC(=O)C2CCCCC2)cc1
Cc1nc(CNS(=O)(=O)c2ccc(Oc3ccccc3)cc2)cs1
c1ccc(-c2nnc(SCc3nc4ccccc4[nH]3)o2)cc1
O=C1c2ccccc2C(Nc2ccc3c(c2)OCCO3)N1Cc1ccco1 (stereo not given)
Cc1ccccc1-n1nnnc1SCCCC(=O)c1ccc(F)cc1
O=C1NC(=O)C2C1C(c1ccc([N+](=O)[O-])cc1)=NN2Cc1ccccc1 (stereo not given)
COc1ccc(CNc2nnnn2C)cc1
CC(C)CNC(=S)NNC(=O)c1nn(C)cc1Cl
C=C(C)Cn1c(C)cc(C)c(S(=O)(=O)c2ccccc2C)c1=O
Cc1cccc(N=Nc2c(O)[nH]c3ccc(F)cc23)c1
O=C(CN1CCN(C(=S)NC2CCCC2)CC1)Nc1ccc(Oc2ccccc2)cc1
CCOC(=O)N1CCN(C(=O)c2ccc3c(c2)N(Cc2ccc(C)cc2)CCS3)CC1
CCOC(=O)N1CC=C2C(C#N)=C(N)C(C#N)(C#N)[C@H](c3cccs3)[C@H]2C1
Cn1c(=O)n(C)c2cc(S(=O)(=O)N3CCCc4ccccc43)ccc21
O=C(N/N=C/c1cc(Cl)cc([N+](=O)[O-])c1O)C(O)(c1ccccc1)c1ccccc1
Cc1ccc(C(=O)O)cc1-c1ccc(/C=C2\SC(=O)N(CC(=O)Nc3ccc4c(c3)OCO4)C2=O)o1
Cc1ccc(-c2noc(CSc3nnnn3-c3ccccc3)n2)cc1
Cc1ccc(-c2csc(-c3c[nH]c4ccccc34)n2)cc1
